Only some compounds are listed: those with a hit (about 3.2% of all), similar ones and a draw of the others.
IL-2 act – qHTS of IL-2 Activators. IL-2 activation reporter assay, cell-based qHTS; stimulated with anti-CD3/CD4/CD28 beads; in transgenic mouse T cells. activation, % (series mostly up to about 46 µM). actives 0.065% (n = 360,000). AID 652025, 2013; in the data active means activation above about 50%; inconclusive means mostly about 30% to 49%; further: 0% is about no effect
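Screening format: compound pinned onto unstimulated transgenic mouse T cells, 60 min incubation, then anti-CD3/anti-CD4/anti-CD28 bead stimulation for 18 hours at 37 degrees C, followed by EGFP and DsRed detection.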
Nrf2 ARE act – qHTS of Nrf2 Activators | AREc32 ARE-luciferase reporter (MCF7-derived line), luminescence, 24 h | AID 624171, 2012 | actives 0.31% (n = 410,000) | Potency, µM (titrated, usually from 46.1 µM), without a hit: at the highest dose activation, actives largely listed as activators; further: potency means the concentration at half of the fitted maximal effect; % of control where 0% means no effect; nearly all actives have a fitted effect of over 65% in size
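Luciferase luminescence (Steady-Glo, 30 min at room temperature) served as the read-out of ARE activation in AREc32 cells treated with compounds for 24 hr at 37 deg C.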
A549 viability – Nrf2 qHTS screen for inhibitors: counterscreen for cytotoxicity. actives 0.16% (n = 390,000). A549 ARE-Fluc cells, CellTiter-Fluor viability, 18-24 h. Potency, µM (top dose mostly 46 µM), for the others: at the top dose activity change, negative = cytotoxicity, usual class: inhibitors; further: potency means the concentration at half of the fitted maximal effect; on the % scale 0 is the no-effect control and ±100 the full control effect
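Cytotoxicity counterscreen: CellTiter-Fluor fluorescence was measured in A549 ARE_Fluc cells after 18-24 h of compound exposure in a concentration series. The subsequent BugLite luminescent read reports ARE-luciferase activity.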
p53 reactivator – qHTS assay for re-activators of p53 using a Luc reporter; Potency, µM (highest dose often 92.2 µM), for the others: at the highest dose activity change, positive = activation, most hits filed as activators; actives 0.063% (n = 320,000); H1299 p53-A138V BP100-luciferase reporter, luminescence, 24 h; further: potency means the concentration at half of the fitted maximal effect; % of control where 0% means no effect; nearly all actives have a fitted effect of over 45% in size
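H1299 (p53-null), stable ts p53-A138V + BP100-Luc; 1000 cells/well, Opti-MEM/10% FBS; cpd 4 pt, 1:5; 24 h, 37 deg C, 5% CO2; detection reagent 10 min RT; luminescence.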
Nrf2 inh – Nrf2 qHTS screen for inhibitors; A549 ARE-Fluc reporter, luciferase luminescence, 18-24 h; Potency, µM (doses to about 46 µM), for inactives: top-dose activity change, negative = inhibition, actives largely listed as inhibitors; actives 2.1% (n = 360,000); AID 504444, 2011; further: potency means the concentration at half of the fitted maximal effect; on the % scale 0 is the no-effect control and ±100 the full control effect; nearly all actives have a fitted effect of over 60% in size
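In this cell-based qHTS, ARE-driven firefly luciferase in A549 cells reports Nrf2 activity; the luminescent signal after BugLite lysis is the measured value, with a prior CellTiter-Fluor read for cell health.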
BRCA1 expr act – qHTS Assay to Identify Small Molecule Activators of BRCA1 Expression; MCF7-BRCA1-FFLuc reporter, luminescence, 48 h; response scale: scaled: vehicle 0%, 10 µM genistein 100%; Potency, µM (titrated, usually from 46.1 µM), for the others: top-dose activation, most hits filed as activators; actives 1.1% (n = 380,000); AID 624202, 2012; further: potency means the concentration at half of the fitted maximal effect; nearly all actives have a fitted effect of over 80% in size
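Luminescence from a BRCA1-driven firefly luciferase in MCF7 cells was the read-out, taken 15 min after substrate addition following 48 h compound exposure at 37 °C. Data were normalized to a 10 microM genistein control and DMSO vehicle.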
* marks the source's active call; other numbers are inactive results; ? = inconclusive; . = no result shown. Unless noted, the call rests on the fitted dose curve; in most records, active means well fitted curve in the direction sought with a large enough effect; inconclusive means small, poorly fitted or top-dose-only effect, or another doubt; inactive means no such curve, though single readings can be large; an effect the other way counts as inactive or inconclusive.

SMILES	IL-2 act	Nrf2 ARE act	A549 viability	p53 reactivator	Nrf2 inh	BRCA1 expr act
Cc1nc(SCC(=O)Nc2ccc(S(=O)(=O)N3CCOCC3)cc2)c2c(C)c(C)sc2n1	-4	0%	?	-15%	12µM*	-80%
CC(C)COc1ccc(C(=O)Nc2cc(-c3ccccc3)no2)cc1	.	3%	-3%	.	?	.
CCN(C(=O)CC(C)C)c1nnc(Cn2nnc3ccccc32)s1	-2	3%	-4%	-1%	?	0%
CCn1c(C)nc2cc(-c3nc4n(n3)Cc3ccccc3-4)ccc21	0	-4%	-7%	-63%	2.3µM*	?
COc1ccc2nc(NC(=O)c3ccc([N+](=O)[O-])o3)sc2c1	-1	?	-20%	.	?	-87%
CCN=c1scc(C)n1/N=C/c1ccsc1	1	7.1µM*	-2%	?	?	58%
O=C(N/N=C/C(Br)=C\c1ccccc1)c1ccc2nc[nH]c2c1	0	22µM*	13%	2%	-11%	-18%
Cc1cccc(N2CCN(C(=O)CS(=O)(=O)Cc3nc(-c4ccccc4C)oc3C)CC2C)c1 (centres undefined)	.	0%	-10%	.	23µM*	-39%
Cc1ccc(/C=C2\SC(=S)N(CCCC(=O)Nc3ccc(O)cc3)C2=O)cc1	7	0%	-13%	2%	16µM*	-90%
COc1ccc(C(=O)Cc2cc(OC)c(OC)cc2[N+](=O)[O-])cc1	-2	-1%	-2%	7%	0%	11µM*
N#Cc1ccccc1Cn1c(SCC(=O)Nc2ccc(F)cc2)nc2ccccc21	.	5%	-9%	.	.	.
COc1ccc(C)cc1NC(=O)C(Sc1nnc(-c2ccncc2)n1-c1ccc(Cl)cc1)c1ccccc1 (centres undefined)	-3	4%	-1%	-19%	26µM*	-82%
COc1cccc(NC(=O)c2ccccc2F)c1	0	4%	0%	25%	?	7.9µM*
CCCc1nnc(NC(=O)Nc2ccccc2OC)s1	-3	5%	2%	?	10%	22µM*
O=C1c2ccccc2C(=O)N1Cc1ccncc1	.	.	6%	.	9%	.
COc1cccc(CNC(=O)c2ccc3oc(=O)n(Cc4ccccc4)c3c2)c1	.	7%	0%	.	.	0%
CCN(Cc1ccccc1)S(=O)(=O)c1ccc(C(=O)Nc2nnc(C3CC3)o2)cc1	-2	-2%	-19%	?	8.2µM*	-65%
COc1cccc(NC(=S)N2CCC(Cc3ccccc3)CC2)c1	-2	0%	-1%	18%	18µM*	-9%
CC(C)(C)OC(=O)N1C=CCC1CN1C(=O)COCC1=O (centres undefined)	.	.	16%	.	?	.
COc1ccc(-c2csc(NC(=O)c3ccccc3NS(=O)(=O)c3ccc(C)cc3)n2)cc1	-1	6%	?	.	16µM*	-77%
Nc1ccc(-c2nnn(Cc3ccccc3)n2)cc1	0	0%	-4%	.	?	67%
COc1ccccc1NC(=O)CSc1nnc2c(n1)[nH]c1ccccc12	.	3%	-11%	.	?	.
CC(C)CC(CSc1ccc(Br)cc1)N1CCN(CCc2ccccc2)CCC1=O (centres undefined)	.	.	0%	.	2%	.
CCOc1ccc(CNS(=O)(=O)c2cc3c(cc2C)NC(=O)CO3)cc1OC	.	0%	9%	.	.	.
CC(=NNc1nc2ccccc2s1)c1ncccn1	6	11µM*	?	.	?	-59%
SMILES	IL-2 act	Nrf2 ARE act	A549 viability	p53 reactivator	Nrf2 inh	BRCA1 expr act
COc1ccc(NC(=O)c2cccs2)cn1	0	4%	0%	8%	?	57%
COc1ccc([C@H]2CC(=O)C=C(c3ccc(C(F)(F)F)c(C(F)(F)F)c3)C2)cc1OC	0	2%	4%	14%	?	3%
Cc1cccc(NS(=O)(=O)c2ccc3c(c2)[C@H]2C=CC[C@H]2[C@@H](c2ccc(F)cc2)N3)c1	.	1%	-15%	.	18µM*	.
N#CC1=C(N)CCC1	.	.	.	.	.	-9%
CSCc1ccc(C(=O)N2CCCC(Nc3ccc4c(c3)OCCO4)C2)o1 (centres undefined)	1	0%	0%	12%	8%	1%
CC(=O)N1c2ccc(S(=O)(=O)NCCc3cccc(C)c3)cc2CC1C (centres undefined)	.	4%	-1%	.	13µM*	.
CC1CCCN(S(=O)(=O)c2cc3c4c(c2)CC(=O)N4CCC3)C1 (centres undefined)	.	0%	-12%	.	.	.
c1cc2c(cc1CNc1ccc(N3CCOCC3)cc1)OCO2	0	6%	0%	?	?	4.5µM*
Cc1ccc(-c2nc(CSCC(=O)N3CCOCC3)c(C)o2)cc1	-2	3%	.	27%	?	-1%
COc1ccc(CC(=O)OCC(=O)Nc2ccc(C(=O)Nc3ccc(OC)cc3)cc2)cc1	0	1%	-3%	5%	3%	11µM*
CC(C)c1ccc(-c2noc(SCC(=O)N3CCN(c4ccccc4F)CC3)n2)cc1	.	-1%	-4%	.	?	.
CCOC(=O)C[C@@H]1OC[C@H](C(C)C)N1S(=O)(=O)c1ccc(C)cc1	-1	.	.	.	.	.
Cc1ccc(NS(=O)(=O)c2cc(NC(=O)c3ccc4c(c3)NC(=O)CS4)ccc2Cl)c(C)c1	-1	-1%	?	-6%	7.3µM*	-70%
C[C@@H]1C[C@@H]2OC(=O)[C@]3(C)[C@H]2[C@@H](OC3(C)O)[C@]2(C)C(=O)C=C[C@H]12 (some centres undefined)	2	14µM*	-3%	-9%	-19%	-24%
Cc1nc(NC(=O)c2cccs2)ccc1Br	1	16µM*	3%	1%	?	44%
COc1cccc(CNC(=O)CNS(=O)(=O)c2ccc3nc(C)sc3c2)c1	.	3%	0%	.	-4%	.
O=C(Nc1ccccc1)Nc1ccc(Nc2ccccc2)cc1	0	3%	-14%	.	21%	4µM*
O=C(NCc1ccco1)c1cc2cc3ccc(Cl)cc3nc2o1	0	12%	?	-9%	23µM*	-1%
O=C(Cc1ccc(O)cc1)NC1CCCCCC1	0	0%	4%	?	?	3.5µM*
